Our source for the composite z-score and z-score values is PubChem BioAssay.

Calls of active or inactive are those of the source.

Assay [1] is described as follows: anti-His antibody binders, primary screen, artefact control for SMM control protein annotation, biochemical, small-molecule microarray, 635 nm fluorescence (AID 1128).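 Also: score merges feature fluorescence with signal-to-noise for each printed compound spot.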 Conditions: anti-His Alexa647 antibody binding, higher = more signal.
For assay [2], the system named is Human papillomavirus type 1a E7 protein (residues 1-88). Kind of assay: HPV1a E7 small-molecule binders, primary screen, biochemical, small-molecule microarray, residues 1-88, 635 nm (AID 1129). Conditions: small-molecule microarray binding, fluorescence 635 nm; higher = more signal.
In assay [3] the target is Focal adhesion kinase 1 (Homo sapiens) (UniProt Q05397). Kind of assay: small-molecule microarray binders of FAK, primary screen, biochemical, 635/667 nm fluorescence, BSA, DTT (AID 1130).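 Also: composite of spot emission at 667 nm and signal to noise over triplicate slides.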 Conditions: PTK2 binding, 635 nm fluorescence, higher = more signal.
Chain of Focal adhesion kinase 1 (Homo sapiens) (Q05397 whole entry, looked up): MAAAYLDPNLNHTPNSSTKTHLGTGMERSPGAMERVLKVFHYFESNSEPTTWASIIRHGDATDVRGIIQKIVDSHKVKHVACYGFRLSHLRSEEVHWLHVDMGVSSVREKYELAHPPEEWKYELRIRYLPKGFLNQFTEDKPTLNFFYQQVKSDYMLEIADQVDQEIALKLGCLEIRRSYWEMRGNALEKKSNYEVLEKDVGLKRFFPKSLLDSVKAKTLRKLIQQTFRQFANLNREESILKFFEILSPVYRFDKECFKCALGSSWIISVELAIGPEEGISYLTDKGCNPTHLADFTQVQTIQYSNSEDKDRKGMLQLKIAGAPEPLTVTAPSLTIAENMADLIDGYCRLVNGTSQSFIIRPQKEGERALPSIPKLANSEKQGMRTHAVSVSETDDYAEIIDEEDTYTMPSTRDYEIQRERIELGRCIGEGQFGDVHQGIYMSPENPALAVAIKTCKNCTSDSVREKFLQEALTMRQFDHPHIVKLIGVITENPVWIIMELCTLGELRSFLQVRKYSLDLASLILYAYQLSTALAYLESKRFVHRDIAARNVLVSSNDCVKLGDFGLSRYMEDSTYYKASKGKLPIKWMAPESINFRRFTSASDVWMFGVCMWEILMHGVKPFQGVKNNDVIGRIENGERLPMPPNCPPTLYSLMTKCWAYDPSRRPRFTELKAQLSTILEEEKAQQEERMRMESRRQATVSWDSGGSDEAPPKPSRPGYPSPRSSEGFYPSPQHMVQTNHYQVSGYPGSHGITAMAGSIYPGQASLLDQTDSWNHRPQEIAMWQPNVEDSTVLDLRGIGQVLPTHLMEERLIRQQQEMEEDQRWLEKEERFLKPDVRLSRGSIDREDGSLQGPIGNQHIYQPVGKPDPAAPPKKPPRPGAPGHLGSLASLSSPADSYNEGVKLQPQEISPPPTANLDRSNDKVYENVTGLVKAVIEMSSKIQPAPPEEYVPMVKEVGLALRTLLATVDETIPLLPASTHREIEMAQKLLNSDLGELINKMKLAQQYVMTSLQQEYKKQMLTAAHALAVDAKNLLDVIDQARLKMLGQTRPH
Assay [4] has as its system Fibrinogen (Alexa647-labelled). Briefly: fibrinogen binders on compound microarrays, profiling panel, artefact control for SMM control-protein annotation, biochemical, small-molecule microarray, 635/667 nm fluorescence (AID 1131).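 Also: z-score merges 667 nm fluorescence with per-spot signal-to-noise over triplicate slides.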 Conditions: fibrinogen-A647 binding fluorescence, higher = more signal.
The target of assay [5] is Follistatin (Homo sapiens) (UniProt P19883). Kind of assay: follistatin binders on small-molecule microarrays, primary screen, biochemical, small-molecule microarray, 635/667 nm fluorescence (AID 1132). Conditions: FST binding, 635 nm fluorescence, higher = more signal.
Chain of Follistatin (Homo sapiens) (P19883 whole entry, looked up): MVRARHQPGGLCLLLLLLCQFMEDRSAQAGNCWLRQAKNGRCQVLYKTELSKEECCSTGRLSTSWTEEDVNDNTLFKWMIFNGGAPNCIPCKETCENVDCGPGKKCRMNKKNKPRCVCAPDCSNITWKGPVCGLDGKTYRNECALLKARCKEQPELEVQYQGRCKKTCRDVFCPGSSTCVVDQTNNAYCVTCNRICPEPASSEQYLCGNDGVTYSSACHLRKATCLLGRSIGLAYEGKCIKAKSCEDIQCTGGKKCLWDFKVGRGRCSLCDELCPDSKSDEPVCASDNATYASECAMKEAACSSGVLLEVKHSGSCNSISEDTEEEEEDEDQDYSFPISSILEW
Assay [6] has as its target Fibroblast growth factor 2 (Homo sapiens) (UniProt P09038). Kind of assay: FGF2 binders on small-molecule microarrays, primary screen, biochemical, small-molecule microarray, 635/667 nm fluorescence (AID 1133). Conditions: small-molecule microarray binding, FGF2, fluorescence 635/667; higher = more signal.
A short description of assay [7]: mitochondrial membrane potential change in A549 cells, profiling panel, cell-based, JC-1 fluorescence, basal, 24 h, 100 nL (AID 1138).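 Also: A549 lung adenocarcinoma cells under basal conditions with no added stimulus; test concentration not given here.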 Conditions: higher = more signal.
For another assay, the system named is Lefty1. Briefly: Lefty1 binders on small-molecule microarrays, primary screen, biochemical, small-molecule microarray, 635/667 nm fluorescence (AID 1139). Conditions: small-molecule microarray binding, fluorescence 635/667; higher = more signal.
For assay [8], the system named is wheat germ agglutinin (Triticum aestivum), Alexa647-labelled. Kind of assay: wheat germ agglutinin binders on compound microarrays, profiling panel, artefact control for SMM control-protein annotation, biochemical, small-molecule microarray, 635/667 nm fluorescence (AID 1140).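 Also: score merges 667 nm feature emission with signal to noise over triplicate slides.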 Conditions: WGA-A647 binding, 635 nm fluorescence, higher = more signal.
Assay [9] deals with Luciferin 4-monooxygenase (Photinus pyralis) (UniProt P08659). Briefly: firefly luciferase enzyme inhibitors, primary screen, biochemical, luminescence, purified enzyme, 2006 set (AID 1141).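 Also: cell-free assay with purified firefly luciferase at 100 ng per well in PBS; test concentration not given here.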 Conditions: SteadyGlo luminescence, 30 min, higher = more signal, called active from +8 up or from −8 down.
Chain of Luciferin 4-monooxygenase (Photinus pyralis) (P08659 whole entry, looked up): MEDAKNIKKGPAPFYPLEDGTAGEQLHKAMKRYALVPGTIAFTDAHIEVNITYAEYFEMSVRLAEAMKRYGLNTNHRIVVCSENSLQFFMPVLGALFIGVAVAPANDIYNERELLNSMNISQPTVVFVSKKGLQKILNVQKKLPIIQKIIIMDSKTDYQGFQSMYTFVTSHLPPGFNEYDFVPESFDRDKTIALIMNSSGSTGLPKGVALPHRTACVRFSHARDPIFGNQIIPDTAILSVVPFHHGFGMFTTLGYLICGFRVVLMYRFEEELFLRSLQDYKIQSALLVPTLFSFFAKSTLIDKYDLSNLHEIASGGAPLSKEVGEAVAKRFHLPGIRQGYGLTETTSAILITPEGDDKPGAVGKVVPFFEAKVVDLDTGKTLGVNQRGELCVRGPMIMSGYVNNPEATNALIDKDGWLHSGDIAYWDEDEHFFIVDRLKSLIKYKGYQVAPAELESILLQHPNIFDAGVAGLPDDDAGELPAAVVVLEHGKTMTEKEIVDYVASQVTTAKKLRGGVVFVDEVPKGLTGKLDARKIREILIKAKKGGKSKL

Chain of Fibroblast growth factor 2 (Homo sapiens) (P09038 whole entry, looked up): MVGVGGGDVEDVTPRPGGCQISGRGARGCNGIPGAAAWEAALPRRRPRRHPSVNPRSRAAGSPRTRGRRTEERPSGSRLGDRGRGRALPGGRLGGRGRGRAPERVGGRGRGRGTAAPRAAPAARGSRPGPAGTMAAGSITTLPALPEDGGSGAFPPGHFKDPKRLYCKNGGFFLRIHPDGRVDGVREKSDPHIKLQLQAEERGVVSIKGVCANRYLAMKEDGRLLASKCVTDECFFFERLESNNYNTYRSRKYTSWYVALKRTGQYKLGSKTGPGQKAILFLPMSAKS

As for `COc1ccc([Si](C)(C)[C@H]2[C@H](CCn3cc([C@H](O)c4ccccc4)nn3)O[C@@]3(C(=O)N(Cc4ccc(N5CCOC5=O)cc4)c4ccccc43)[C@@H]2C)cc1`, the composite z-score in assay [1] was -0.194; in assay [2], -0.993; in [3], -0.775; in assay [4], -0.231; in assay [5], -0.988; in assay [6], -0.785. For the same compound, the figures for the composite z-score (with Lefty1; in [8]) were -0.919 and -0.0383, respectively. Moreover, the z-score was 1.26 in [7] and -0.278 (inactive) in assay [9].

As for `Cc1ccc(S[C@]2(C(=O)NCc3ccccc3)CC(=O)N(C(C)C)[C@@H]2c2ccc(CO)cc2I)cc1`, the composite z-score was 0.257 in assay [1]; -0.0754 in [2]; -0.19 in [3]; -0.956 in assay [4]; -0.289 in [5]; -1.04 in [6]. For the same compound, the figures for the composite z-score (with Lefty1; in assay [8]) were -1.17 and -0.0961, respectively. For the same compound, the z-score in [7] was -0.224; in [9], 0.667 (inactive).

For `CN(C)CCCNC(=O)[C@@]1(c2ccc([N+](=O)[O-])cc2)CC(=O)N(CC23CC4CC(CC(C4)C2)C3)[C@@H]1c1ccc(CO)cc1`, the composite z-score in [1] was 1.03; in [2] it was 1.19; in assay [3], 0.703; in assay [4] it was 0.807; in [5], 1.28; in assay [6], 0.844. In addition, the composite z-score in the assay with Lefty1 stood at 0.99; in assay [8], 0.955. In addition, the z-score in [7] was 0.742; in [9], 0.292 (inactive).

With `Cc1c(NC(=O)/C(C#N)=C/C=C/c2ccc(N(C)C)cc2)c(=O)n(-c2ccccc2)n1C`, the composite z-score in assay [1] amounted to 1.61; in assay [2], 1.18; in assay [3] it was 0.0505; in assay [4], 0.449; in [5], 0.763; in [6], 0.492. The results for the composite z-score (in the assay on Lefty1; in [8]) were 0.517 and 1.04, respectively. In addition, the figures for the z-score in assay [7] and in assay [9] were 1.43 and -3.99 (inactive), respectively.

As for `CN1C(=O)C2C=CC(C(O)Cc3ccccc3)N(N(c3ccccc3)c3ccccc3)C2C1=O` (stereo not given), the composite z-score was 0.548 in [1]; 1.17 in assay [2]; 0.293 in assay [3]; 0.331 in [4]; 0.307 in assay [5]; -0.622 in assay [6]. Moreover, the composite z-score was -0.0212 in the assay with Lefty1 and 0.201 in [8]. In addition, the z-score was 0.54 in assay [7] and -0.397 (inactive) in [9].

`COc1cc2c(cc1OC)CN(C(=O)[C@H]1[C@@H]3C(=O)O[C@@H](c4ccccc4)[C@@H](c4ccccc4)N3[C@@H](c3ccc(OCCO)cc3)[C@]13C(=O)Nc1ccc(C#CCCO)cc13)CC2`: the composite z-score in [1] came out at 1.43; in [2], 1.22; in assay [3] it was 0.541; in assay [4], 0.939; in [5], 1.35; in assay [6] it was 0.742. Moreover, the results for the composite z-score (with Lefty1; in [8]) were 1.14 and 1.01, respectively. Besides, the results for the z-score in assay [7] and in assay [9] were -0.96 and 0.268 (inactive), respectively.

Consider `COc1cc(OC)c(C(O)C2C=CC3C(=O)N(c4ccccc4)C(=O)C3N2Nc2ccc(C#N)cc2)cc1Br` (stereo not given), for which the composite z-score in assay [1] was 1.36; in [2] it was 1.02; in [3] it was 0.707; in assay [4] it was 0.674; in [5], 1.22; in [6], 0.217. The figures for the composite z-score (with Lefty1; in assay [8]) were -0.129 and 1.13, respectively. Also, the z-score was 0.658 in assay [7] and 0.289 (inactive) in [9].

As for `CCOC(=O)C[C@H]1[C@H](OC(=O)c2ccc(-c3ccccc3)cc2)[C@@H](NC(=O)c2ccc3ccccc3c2)c2cc(OCCCO)ccc2N1C(=O)c1ccc2ccccc2n1`, the composite z-score in assay [1] was 0.558; in [2], 0.921; in assay [3] it was -0.152; in assay [4] it was 0.735; in assay [5], 0.458; in assay [6], -0.141. The results for the composite z-score (with Lefty1; in [8]) were 0.367 and 0.209, respectively. Also, the figures for the z-score in assay [7] and in assay [9] were 0.329 and -0.704 (inactive), respectively.

For the compound `CN1C(=O)C2C=CC(C(O)C3CCCCC3)N(N3CCCCC3)C2C1=O` (stereo not given), the composite z-score in [1] stood at 1.18; in assay [2], 1.26; in assay [3], 0.542; in [4] it was 0.957; in assay [5], 1.31; in assay [6], 0.182. The composite z-score was 0.766 in the assay with Lefty1 and 0.774 in [8]. For the same compound, the results for the z-score in assay [7] and in assay [9] were 1.25 and 0.49 (inactive), respectively.

In the case of `O=C1NC(=O)C2C1C=CC(C(O)c1ccc3c(c1)OCO3)N2Nc1ccccn1` (stereo not given), the composite z-score came out at 0.942 in assay [1]; 0.256 in assay [2]; 0.0543 in assay [3]; 0.646 in assay [4]; 1.32 in assay [5]; 0.133 in assay [6]. Besides, the composite z-score in the assay with Lefty1 was found to be 0.146; in [8], 1.01. Besides, the z-score in [7] was 0.992; in assay [9], -0.716 (inactive).

For the compound `O=C1O[C@@H](c2ccccc2)[C@@H](c2ccccc2)N2[C@@H](c3ccc(O)cc3)[C@]3(C(=O)Nc4ccccc43)[C@@H](C(=O)Nc3nc4ccccc4s3)[C@H]12`, the composite z-score is 1.07 in assay [1]; 1.18 in assay [2]; 0.708 in [3]; 0.975 in assay [4]; 1.2 in [5]; 0.398 in [6]. The values for the composite z-score (in the assay with Lefty1; in assay [8]) were 0.745 and 0.634, respectively. For the same compound, the z-score in assay [7] was -2.38; in [9], -1.1 (inactive).

In the case of `CN1C(=O)C2C(C1=O)C1C=C(c3ccc(CO)cc3)C2C(c2cccs2)N1Cc1cccc(OC(F)(F)F)c1` (stereo not given), the composite z-score in assay [1] is 1.87; in [2] it was 1.25; in [3], 0.726; in [4], 1.02; in assay [5], 0.942; in assay [6] it was 0.384. Further, the composite z-score was determined as 0.733 in the assay on Lefty1 and 0.661 in [8]. Besides, the results for the z-score in [7] and in assay [9] were 0.38 and 0.117 (inactive), respectively.

Take `COCCCNC(=O)[C@@]1(Sc2ccc(C)cc2)CC(=O)N(C2Cc3ccccc3C2)[C@@H]1c1ccc(CO)cc1I`: the composite z-score in [1] is -0.961; in [2], -1.01; in assay [3], -1.01; in [4] it was -1.07; in assay [5] it was -1.01; in assay [6], -1.19. Also, the composite z-score is -1.68 in the assay on Lefty1 and -0.0708 in assay [8]. Further, the z-score in assay [7] was 0.314; in [9], 0.553 (inactive).

As for `O=C(CS)NCCCCCCNC(=O)[C@@H]1C[C@@H]2C(=O)N3CCC[C@H]3C(=O)N2[C@@H]1c1cccc(OCCO)c1`, the composite z-score came to 0.824 in assay [1]; 1.13 in assay [2]; 0.459 in assay [3]; 0.642 in [4]; 1.1 in [5]; 1.59 in assay [6]. Besides, the composite z-score in the assay on Lefty1 amounted to 0.361; in assay [8], 0.832. The z-score in [7] is 0.503; in [9], -0.681 (inactive).

Take `CCOC(=O)C[C@H]1[C@H](OC(=O)c2ccc(-c3ccccc3)cc2)[C@@H](NC(=O)c2ccc3ccccc3n2)c2cc(OCCCO)ccc2N1C(=O)c1ccccc1`: the composite z-score in [1] turned out to be 1.14; in assay [2], 1; in [3], 0.059; in [4] it was 0.702; in assay [5], 0.779; in assay [6], 0.736. Also, the composite z-score in the assay on Lefty1 stood at 0.815; in [8], 0.262. In addition, the values for the z-score in [7] and in [9] were -0.332 and 0.371 (inactive), respectively.
